# The source made the active and inactive calls. Calls come from the whole dose curve; as a rule, active = well fitted cell-killing curve with a large enough effect; inconclusive = small, poorly fitted or top-dose-only effect; inactive = flat fitted curve, though single readings scatter.
# Experiment: Cell Viability - LYMP1-002 - Assay at 24 hr (AID 993)
# Conditions: LYMP1-002 lymphoblastoid cells viability; series mostly up to 92.2 µM
# Description: NIH Chemical Genomics Center [NCGC]
# NIH Molecular Libraries Screening Centers Network [MLSCN]
# National Institutes of Environmental Health Sciences [NIEHS]
# National Toxicology Program [NTP]
# We have developed a 1536-well cell-based assay for quantitative high throughput screening (qHTS) against a number of cell lines to determine in vitro cytotoxicity of small molecules. This particular assay uses a human lymphoblastoid cell line (LYMP1-002) purchased from Coriell Institute for Medical Research.
# NCGC Assay Protocol Summary:
# The CellTiter-Glo luminescent cell viability assay (Promega) is a homogeneous method to measure the number of viable cells in culture. The end point readout of this assay is based on quantitation of intracellular ATP, an indicator of metabolic activity, using the luciferase reaction. Luciferase catalyzes the oxidation of beetle Luciferin to oxyluciferin and light in the presence of ATP. The luminescent signal is proportional to amount of ATP present.
# Using the CellTiter-Glo luminescent cell viability assay, the amount of cellular ATP was measured in the lymphoblastoid cell line with complete culture medium following compound treatment for 24 hours. The assay was performed in opaque white Kalypsys 1536-well plates. In the screen, tetraoctylammonium bromide was used as positive control. Library compounds were measured for their ability to cause acute toxicity in the cell line, as reflected by a decrease in intracellular ATP levels, in a concentration-dependent manner. […] AC50 values were determined from concentration-response data modeled with the standard Hill equation.
# qHTS protocol for CellTiter Glo lymphoblastoid cellular assay
# [Step] [Parameter] [Value] [Description]
# 1. Reagent; 5 uL; 2500 lymphoblastoid cells/well
# 2. Time; 5 hr; 37 C incubation
# 4. Controls; 23 nL; Tetraoctylammonium bromide 6.4pM to 92 uM
# 5. Time; 24 hr; 37 C incubation
# 6. Reagent; 5 uL; CellTiter Glo reagent
# 7. Time; 30 min; Room Temperature
# 8. Detection; Luminescence; Viewlux plate reader
# Keywords: cell viability, cytotoxicity, lymphoblastoid cell line, luminescence, NTPHTS, NTPHTS_NCGC, NIEHS, DSSTox, MLSMR, MLSCN, NIH Roadmap, qHTS, NCGC
row,Structure (SMILES),outcome
1,c1ccc(Nc2ccc3ccccc3c2)cc1,inactive
2,Oc1ccccc1Cl,inactive
3,CC(C)COC(=O)c1ccccc1C(=O)OCC(C)C,inactive
4,COC1=CC(=O)OC(CCc2ccc3c(c2)OCO3)C1 (centres undefined),inactive
5,CC(C)(c1ccc(OCC2CO2)cc1)c1ccc(OCC2CO2)cc1 (centres undefined),inactive
6,c1ccc2c(c1)-c1cccc3cccc-2c13,inactive
7,CC(=O)[C@H]1CC[C@H]2[C@@H]3CCC4=CC(=O)CC[C@]4(C)[C@H]3CC[C@]12C,inactive
8,O=Cc1ccccc1,inactive
9,CCOC(=O)c1ccccc1N,inactive
10,CC(=O)/C=C/c1ccccc1,inactive
11,CCOc1cc(C=O)ccc1O,inactive
12,COC(=O)c1ccccc1C(=O)OC,inactive
13,Cc1ccccc1O,inactive
14,Oc1c(Cl)c(Cl)c(Cl)c(Cl)c1Cl,inactive

# Reference: PubChem BioAssay (NCATS)
